PubChem BioAssay (Tox21)
Values joined by “and” are separate entries in the source; they are usually repeats but may differ in a detail not shown here. Identical values can stand only once. Inconclusive results are not listed. Some structures have more than one record in an assay (separate samples or runs), and their calls can disagree. Active and inactive are the calls of the source. Unless noted, calls follow the shape of the dose curve; as a rule, active = well fitted curve in the direction sought with a large enough effect in the repeat runs; inconclusive = weak or mixed curves; inactive = no such curve, though single readings can be large; an effect the other way counts as inactive or inconclusive.

Assays:
[1] = qHTS assay to identify small molecule agonists of the hypoxia (HIF-1) signaling pathway - cell viability counter screen (AID 1224844; calls by dose curve; also: nearly all actives have a fitted effect of over 50% in size; also: potency is read from the fitted curve at half-maximal effect)
Procedure, shortened: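 Cells (HRE-bla ME-180, 2,000 per well) sat 5 hrs at 37C, got compound for 17 hrs, were read for CCF4-AM FRET, and were finally lysed with CellTiter-Glo for a 30 min room-temperature luminescence read.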

[2] = qHTS assay to identify small molecule agonists of H2AX (AID 1224845; active = well fitted activation curve with a large enough effect in the signal ratio in the repeat runs, not every such curve was filed as active; the % refers to the signal ratio)
Procedure, shortened: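 Phospho-H2AX Ser139 measured by HTRF (ex 320 nm; em 665 and 620 nm) after 24 hr antibody incubation. Compounds, 15 concentrations, 0.76% DMSO, were applied to CHO-K1 cells for 3hr at 37C before lysis.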

[3] = qHTS assay to identify small molecule agonists of the hypoxia (HIF-1) signaling pathway (AID 1224846; active = well fitted activation curve with a large enough effect in the signal ratio in the repeat runs, not every such curve was filed as active; the % refers to the signal ratio)
Procedure, shortened: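 A low-serum medium (0.5% dialyzed FBS) holding 2,000 HRE-bla ME-180 cells per well is preincubated for 5 hrs, dosed with compounds by pintool, and kept a further 17 hrs at 37C, 5% CO2 before CCF4-AM FRET detection of beta-lactamase.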

[4] = qHTS assay to identify small molecule agonists of H2AX - cell viability counter screen (AID 1224847; calls by dose curve; also: nearly all actives have a fitted effect of over 30% in size; also: potency is read from the fitted curve at half-maximal effect)
Procedure, shortened: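 Cells plated first: CHO-K1, 1000 per well in 10% FBS medium, incubated overnight at 37C. Then 15-point compound titration added (final DMSO 0.76%) for 3 hr. Finally CellTiter-Glo added and luminescence read.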

[5] = qHTS assay to identify small molecule antagonists of the estrogen related receptor (ERR) signaling pathway from Tox21 library (AID 1224848); also: nearly all actives have a fitted effect of over 50% in size; also: potency is read from the fitted curve at half-maximal effect
Procedure, shortened: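 Reading was by luminescence 30 min after ONE-Glo addition. Before that, ERR cells at 2,000 per well had rested 6 h at 37 C/5% CO2 and then received pin-tooled compounds in DMSO for 18 h at 37 C.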

[6] = qHTS assay to identify small molecule agonists of the estrogen related receptor (ERR) signaling pathway from Tox21 library (AID 1224849; calls by dose curve; also: nearly all actives have a fitted effect of over 15% in size); settings: ERR reporter cell line, ONE-Glo luciferase, 18 h
Procedure, shortened: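 Screening used an NTP-provided ERR luciferase cell line. Compounds in DMSO were added 6 h after seeding and left 18 h at 37 C before a 30 min ONE-Glo step and luminescence reading.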

[7] = qHTS RealTime-Glo MT Cell Viability Assay in HepG2 cells - 24 hour (AID 1224867); also: nearly all actives have a fitted effect of over 50% in size
Procedure, shortened: (§1)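 qHTS, HepG2, 600 cells/well, RealTime-Glo (NanoLuc + prosubstrate) added with cells; 5 h preincubation; DMSO compound addition; 37 C; luminescence at 0/8/16/24/32/40 h.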

[8] = qHTS RealTime-Glo MT Cell Viability Assay in HEK293 cells - 32 hour (AID 1224868); also: nearly all actives have a fitted effect of over 50% in size; also: potency is read from the fitted curve at half-maximal effect
Procedure, shortened: (§2)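 Assay medium contained NanoLuc luciferase plus cell-permeant prosubstrate, added with HEK293 cells at 600 cells/well. After 5 h at 37 C/5% CO2 compounds were added; plates stayed at 37 C for 40 h with serial luminescence reads.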

[9] = A CellTox Green Cytotoxicity Assay to monitor cytotoxicity in HEK293 cells - 0 hour (AID 1224869); also: nearly all actives have a fitted effect of over 50% in size
Procedure, shortened: (§3)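 Fluorescence intensity, read at 0, 8, 16, 24, 32 and 40 h of compound treatment, reflected dye binding to DNA of dead HEK293 cells; compounds (23 nL, DMSO) were added 5 h after plating cells with reagent.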

[10] = qHTS RealTime-Glo MT Cell Viability Assay in HepG2 cells - 40 hour (AID 1224870); also: nearly all actives have a fitted effect of over 50% in size
Procedure, shortened: (§4)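 Real-time viability: cells seeded at 600 per well together with NanoLuc and cell-permeant prosubstrate, compounds added after 5 h incubation. Luminescence tracked at 0, 8, 16, 24, 32 and 40 h of exposure.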

[11] = qHTS RealTime-Glo MT Cell Viability Assay in HEK293 cells - 16 hour (AID 1224872); also: nearly all actives have a fitted effect of over 50% in size; also: potency is read from the fitted curve at half-maximal effect
Procedure, shortened: as §2

[12] = qHTS RealTime-Glo MT Cell Viability Assay in HepG2 cells - 8 hour (AID 1224873); also: nearly all actives have a fitted effect of over 55% in size
Procedure, shortened: as §4

[13] = qHTS RealTime-Glo MT Cell Viability Assay in HEK293 cells - 40 hour (AID 1224874); settings: RealTime-Glo luminescence; max response: stronger effect = lower value; also: nearly all actives have a fitted effect of over 50% in size; also: potency is read from the fitted curve at half-maximal effect
Procedure, shortened: (§5)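 Viable HEK293 cells reduce a cell-permeant prosubstrate; the product diffuses out and is consumed by NanoLuc in the medium to give light. Compounds went in after a 5 h incubation and plates were read over the treatment course.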

[14] = A CellTox Green Cytotoxicity Assay to monitor cytotoxicity in HEK293 cells - 24 hour (AID 1224875); also: nearly all actives have a fitted effect of over 45% in size
Procedure, shortened: as §3

[15] = A CellTox Green Cytotoxicity Assay to monitor cytotoxicity in HepG2 cells - 16 hour (AID 1224876); also: nearly all actives have a fitted effect of over 45% in size
Procedure, shortened: (§6)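 Using 1536-well format, dye-containing HepG2 suspension was seeded, allowed 5 h at 37 C/5% CO2, dosed by pintool with compounds, positive and negative controls, and imaged for fluorescence across 40 h.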

[16] = qHTS RealTime-Glo MT Cell Viability Assay in HepG2 cells - 32 hour (AID 1224877); also: nearly all actives have a fitted effect of over 55% in size
Procedure, shortened: as §1

[17] = A CellTox Green Cytotoxicity Assay to monitor cytotoxicity in HepG2 cells - 24 hour (AID 1224878); also: nearly all actives have a fitted effect of over 45% in size
Procedure, shortened: as §6

[18] = A CellTox Green Cytotoxicity Assay to monitor cytotoxicity in HepG2 cells - 40 hour (AID 1224879); also: nearly all actives have a fitted effect of over 40% in size
Procedure, shortened: as §6

[19] = qHTS RealTime-Glo MT Cell Viability Assay in HEK293 cells - 0 hour (AID 1224880); also: top concentration of the series differs between compounds; nearly all actives have a fitted effect of over 45% in size
Procedure, shortened: as §5

[20] = A CellTox Green Cytotoxicity Assay to monitor cytotoxicity in HEK293 cells - 40 hour (AID 1224871); also: nearly all actives have a fitted effect of over 45% in size; also: potency is read from the fitted curve at half-maximal effect
Procedure, shortened: as §3
% is scaled to controls: 0 for no effect and ±100 for the full control effect.

O=C(COc1ccc(Cl)cc1)N1CCN(Cc2ccc3c(c2)OCO3)CC1
active: Potency [5] 27.3 µM and 18.8 µM | Potency [8] 43.6 µM | Potency [13] 38.9 µM
inactive: Potency [1] | outcome [2] | Potency [3] | activity change, positive = activation ([6]; at 42.5 µM (top of the series)) -37.2% | activity change, positive = activation ([6]; at 92.4 µM (top of the series)) -59.3% | Potency [7] | Potency [9] | Potency [10] | Potency [12] | Potency [14] | Potency [15] | Potency [16] | Potency [17] | Potency [18] | Potency [19]
101 µM (active) and inactive: Potency [4]
38.9 µM (active) and inactive: Potency [11]

CCCCOCCOCCOCCO
inactive: Potency [1] | outcome [2] | Potency [3] | Potency [4] | Potency [5] | activity change, positive = activation ([6]; at 42.5 µM (top of the series)) 2.27% | activity change, positive = activation ([6]; at 92.4 µM (top of the series)) -1.73% | Potency [7] | Potency [8] | Potency [9] | Potency [10] | Potency [11] | Potency [12] | max response [13] 3.72% and 4.47% | Potency [14] | Potency [15] | Potency [16] | Potency [17] | Potency [18] | Potency [19]

CC(=O)C1(C)CC2=C(CCCC2(C)C)CC1C (stereo not given)
inactive: Potency [1] | outcome [2] | Potency [3] | Potency [4] | Potency [5] | activity change, positive = activation ([6]; at 92.4 µM (top of the series)) 8.11% and 5.11% | Potency [7] | Potency [8] | Potency [9] | Potency [10] | Potency [11] | Potency [12] | max response [13] -4.9% and 2.42% | Potency [15] | Potency [16] | Potency [17] | Potency [18] | Potency [19]
active: Potency [20] 41.6 µM

Cc1cccc(C(=O)O)c1
inactive: Potency [1] | outcome [2] | Potency [3] | Potency [4] | Potency [5] | activity change, positive = activation ([6]; at 92.4 µM (top of the series)) 0.909% and 9.04% | Potency [7] | Potency [8] | Potency [9] | Potency [10] | Potency [20] | Potency [11] | Potency [12] | max response [13] 0.572% and -3.52% | Potency [14] | Potency [16] | Potency [17] | Potency [18]

O=C(Nc1ccc(Cl)cc1)Nc1ccc(Cl)c(Cl)c1
active: Potency [4] 22.5 µM and 28.4 µM and 22 µM | Potency [5] 5.42 µM and 11.9 µM | Potency [8] 4.34 µM and 4.36 µM and 3.38 µM | Potency [13] 4.34 µM and 3.89 µM and 3.01 µM
inactive and 8.71 µM (active): Potency [20]
inactive: Potency [1] | outcome [2] | Potency [3] | activity change, positive = activation ([6]; at 42.5 µM (top of the series)) -29.5% | activity change, positive = activation ([6]; at 92.4 µM (top of the series)) -26.7% and -3.58% | Potency [7] | Potency [9] | Potency [10] | Potency [12] | Potency [14] | Potency [15] | Potency [16] | Potency [17] | Potency [19]

CCCCC(CC)COCC1CO1 (stereo not given)
inactive: Potency [1] | outcome [2] | Potency [3] | Potency [4] | Potency [5] | activity change, positive = activation ([6]; at 92.4 µM (top of the series)) 1.35% and -0.071% | Potency [7] | Potency [8] | Potency [9] | Potency [10] | Potency [11] | Potency [12] | max response [13] 1.02% and 0.683% | Potency [14] | Potency [15] | Potency [16] | Potency [17] | Potency [18] | Potency [19]

CC(C)CC(C)(O)C#CC(C)(O)CC(C)C (stereo not given)
inactive: Potency [1] | outcome [2] | Potency [3] | Potency [4] | Potency [5] | activity change, positive = activation ([6]; at 92.4 µM (top of the series)) -11.8% and -19.1% | Potency [7] | Potency [8] | Potency [9] | Potency [10] | Potency [11] | Potency [12] | max response [13] -20.8% and -13.4% | Potency [14] | Potency [15] | Potency [16] | Potency [17] | Potency [18] | Potency [19]

CCC(C)OC(=O)c1ccc(O)cc1 (stereo not given)
inactive: Potency [1] | outcome [2] | Potency [3] | Potency [4] | Potency [5] | Potency [7] | Potency [9] | Potency [10] | Potency [20] | Potency [12] | Potency [14] | Potency [15] | Potency [16]
active: activity change, positive = activation ([6]; at 92.4 µM (top of the series)) 6.7%

CC(C)OC=O
inactive: outcome [2] | Potency [3] | Potency [4] | Potency [5] | activity change, positive = activation ([6]; at 92.4 µM (top of the series)) -9.53% and -2.76% | Potency [7] | Potency [8] | Potency [9] | Potency [10] | Potency [20] | Potency [11] | Potency [12] | max response [13] 5.62% and -7.32% | Potency [14] | Potency [15] | Potency [16] | Potency [17] | Potency [18] | Potency [19]
58.4 µM (active) and inactive: Potency [1]

C#C[C@]1(O)CC[C@H]2[C@@H]3CCc4cc(OC)ccc4[C@H]3CC[C@@]21C
active: Potency [4] 45 µM | Potency [8] 24.5 µM and 19 µM | Potency [13] 24.5 µM and 19 µM
inactive: Potency [1] | outcome [2] | Potency [3] | Potency [5] | activity change, positive = activation ([6]; at 42.5 µM (top of the series)) -12.2% | activity change, positive = activation ([6]; at 92.4 µM (top of the series)) -15.3% | Potency [7] | Potency [9] | Potency [10] | Potency [12] | Potency [14] | Potency [15] | Potency [16] | Potency [19]
